ALDH1A1 block: qHTS Assay for Inhibitors of Aldehyde Dehydrogenase 1 (ALDH1A1) | Aldehyde dehydrogenase 1A1 (Homo sapiens), P00352 | Purified ALDH1A1, NADH fluorescence, propionaldehyde substrate | Potency, µM (series often up to 75.3 µM), most hits filed as inhibitors | 220,000 tested, 7.3% active; active = well fitted inhibition curve with a large enough effect, not every such curve was filed as active; inconclusive = small, poorly fitted or top-dose-only effect, or another doubt; inactive = no such curve, though single readings can be large or run the other way
Target sequence (P00352 whole entry, looked up): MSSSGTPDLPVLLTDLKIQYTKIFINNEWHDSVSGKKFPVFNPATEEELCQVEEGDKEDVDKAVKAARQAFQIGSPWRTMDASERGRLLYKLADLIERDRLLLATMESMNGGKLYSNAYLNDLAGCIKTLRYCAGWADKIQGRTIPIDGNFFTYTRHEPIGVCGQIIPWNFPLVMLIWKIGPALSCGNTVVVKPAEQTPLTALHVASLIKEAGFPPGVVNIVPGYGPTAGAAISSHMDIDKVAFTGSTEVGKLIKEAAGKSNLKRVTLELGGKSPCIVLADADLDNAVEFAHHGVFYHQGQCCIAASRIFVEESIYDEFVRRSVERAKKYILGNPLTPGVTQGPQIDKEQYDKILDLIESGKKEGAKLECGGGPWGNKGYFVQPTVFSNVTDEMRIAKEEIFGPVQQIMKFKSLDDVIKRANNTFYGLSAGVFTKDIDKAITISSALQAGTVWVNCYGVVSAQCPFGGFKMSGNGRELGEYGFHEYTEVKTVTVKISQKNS
HPGD block: qHTS Assay for Inhibitors of HPGD (15-Hydroxyprostaglandin Dehydrogenase). 15-hydroxyprostaglandin dehydrogenase [NAD(+)] (Homo sapiens), P15428. purified HPGD, NADH fluorescence kinetic, PGE2 substrate. Potency, µM, actives largely listed as inhibitors. 150,000 tested, 4.3% active; active = well fitted inhibition curve with a large enough effect, not every such curve was filed as active; inconclusive = small, poorly fitted or top-dose-only effect, or another doubt; inactive = no such curve, though single readings can be large or run the other way
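20 nM HPGD preincubated 15 min at room temperature with compound in 50 mM Tris-HCl pH 8, 0.01% Tween 20. Started with 1 mM NAD+ and 30 uM prostaglandin E2; NADH fluorescence (360/450 nm) read 5 times over 30-s intervals, last minus first.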
PNC inhibitor: High Content Assay for Compounds that inhibit the Assembly of the Perinucleolar Compartment; PC3M PTB-GFP, PNC prevalence imaging, 16 h; stronger effect = lower value; activity change (PNC), negative = inhibition, % at 10 µM; 140,000 tested, 3.1% active;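 active = readout at or below -70, meaning at least 70% loss of cells showing the perinucleolar compartment, a nuclear body marking cancer cells; inconclusive = readout between -30 and a set limit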
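PC3M cells stably expressing PTB-GFP, 750–1000 cells/well, treated 16 h at 37 °C with compound (23 nl of library stock), in duplicate. After paraformaldehyde fixation and Hoechst stain, imaged at 20x; PNC prevalence scored by image analysis.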
CBFb-RUNX1 inh: qHTS Assay for Compounds Blocking the Interaction Between CBF-beta and RUNX1 for the Treatment of Acute Myeloid Leukemia. Runt-related transcription factor 1 (Homo sapiens) + Core-binding factor subunit beta …. AlphaScreen CBFb-His/RUNX1-biotin binding, biochemical. Potency, µM (series often up to 59.8 µM), hits mostly inhibitors. 230,000 tested, under 10 active. AID 1477, 2009
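Proteins preincubated together for 20 min at RT before compound addition; 15 min later, nickel and streptavidin beads were added and left 90 min prior to AlphaScreen measurement.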
HTT aggregate: qHTS Multiplex Assay to Identify Dual Action Probes in a Cell Model of Huntington: Aggregate Formation (GFP); PC12 HttQ103-GFP aggregates, Acumen cytometry, 40 h; Potency, µM (highest dose often 46.1 µM), usual class: inhibitors; 220,000 tested, 1.1% active; note: nearly all actives have a fitted effect of over 60% in size
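Inducible Q103 Huntingtin exon 1–GFP PC12 line, 1500 cells/well in phenol red free DMEM with 5% equine and 5% calf serum. Tebufenozide 100 nM induced expression; compounds titrated; aggregates quantified by cytometry.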
HTT cytoprotect: qHTS Multiplex Assay to Identify Dual Action Probes in a Cell Model of Huntington: Cytoprotection (ATP); PC12 HTT-Q103 induced, cytoprotection, ATP luminescence, 40 h; Potency, µM (series often up to 56.4 µM), usual class: activators; 230,000 tested, 0.14% active; note: nearly all actives have a fitted effect of over 45% in size
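Cells were plated at 1500 per well in phenol red-free DMEM with 5% equine and 5% calf serum. Tebufenozide (100 nM final) and compounds were added, then ATPlite reagent, and luminescence was read.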
A number is an active result; 0 = inactive; ? = inconclusive; - = not tested or not shown; ! = not confirmed by another sample; [ ] = dose if it differs, or a comment. This is a sample that favours compounds with a hit; in the whole collection about 11% have one here. Unless noted, calls come from the whole dose curve; as a rule, active = well fitted curve in the direction sought with a large enough effect; inconclusive = small, poorly fitted or top-dose-only effect, or another doubt; inactive = no such curve, though single readings can be large; an effect the other way counts as inactive or inconclusive.

SMILES	ALDH1A1 block	HPGD block	PNC inhibitor	CBFb-RUNX1 inh	HTT aggregate	HTT cytoprotect
CCOC(=O)Nc1ccc(S(=O)(=O)Nc2cc(C)nc(C)n2)cc1	0	0	0	0	0	0
CCCc1nnc(NC(=O)c2c(O)c3c([nH]c2=O)CCCC3)s1	0	0	-114	0	0	0
COc1ccc(/C=N/NC(=O)C(=O)N2CCCC2)cc1OC	0	31.6µM	0	0	0	0[10 µM]
CCC(=O)N[C@@H]1CCc2cccc(OC)c2C1	0	0	-	0	-	0
Oc1ccc(Cl)cc1-c1cc(-c2ccccc2Cl)[nH]n1	0	7.94µM	0	0	0	0[10 µM]
O=C(N/N=C/c1cn(Cc2ccccc2)c2ccccc12)c1ccncc1	14µM	-	-	0	0	0
COc1ccccc1CN1CCNC(=O)C1CC(=O)NCCC1=CCCCC1 (centres undefined)	25.1µM	-	-	0	0[9.22 µM]	0[10 µM]
CC(=O)c1cc2c(cc1NC(=O)CCn1cccc1)OCO2	32µM	0	0	0	0	0
COC(=O)NC(c1cccc(F)c1)C(C(C)=O)C(=O)OC (centres undefined)	0[13.5 µM]	-	-	0[13.1 µM]	-	0[10 µM]
COc1ccc(-n2nc(C(=O)NCC(=O)NCc3ccco3)c3ccccc3c2=O)cc1Cl	0	-	0	0	0	0
CC(=O)OC1CCC23CC1(C)CCC2C(C)(C)CC3OC(C)=O (centres undefined)	0	0	-	-	-	-
Cc1cccc(NC(=O)CC2C(=O)NCCN2C(=S)Nc2ccccc2)c1 (centres undefined)	0	0	0	0	0	0
COc1ccc(NC(=O)C2CCCO2)cc1 (centres undefined)	0	25µM	?	0	0	0[10 µM]
O=C(c1cnccn1)N1CCC[C@@]2(CCN(c3ccccn3)C2)C1	0	0	-	-	-	?
CC(C)C(=O)NC(NC(=O)C(C)C)c1ccc([N+](=O)[O-])cc1	0	0	?	0	0	0[10 µM]
CSc1ccc(Cl)c(C(=O)OCC(=O)NCC(C)C)c1	0	14µM	0	0	0	0
Cc1ccc(S(=O)(=O)CCSc2nc(C)cc(C)c2C#N)cc1	2µM	0	0	0	0	0
COC(=O)c1cccnc1Oc1ccccc1	-	-	-	0	0[9.22 µM]	0[10 µM]
O=C(O)c1ccc(-n2nnnc2SCc2ccccc2F)cc1	?	16µM	0	0	0	0
Cc1cccc2cc3c(nc12)SC(=NCC1CCCO1)N(Cc1ccco1)C3 (centres undefined)	4.47µM	-	0	0	0	0[10 µM]
O=C(O)C1CC(CCCP(=O)(O)O)CCN1 (centres undefined)	-	-	-	0	-	-
O=C(C1CCN(C2CCN(Cc3ccc4c(c3)CCO4)CC2)CC1)N1CCOCC1	0	-	-	0	0	0
N#CC(c1ccc(Cl)cc1)c1ccc(Cl)nn1 (centres undefined)	6.3µM	0	0	0	0[9.22 µM]	0
Cc1ccc(OC(C)C)c(CN(CCO)CCO)c1	0	0	-91	0	0	0
Cc1onc(C(=O)N2C(C)CCCC2C)c1[N+](=O)[O-] (centres undefined)	0	0	0	?	0	0[10 µM]
SMILES	ALDH1A1 block	HPGD block	PNC inhibitor	CBFb-RUNX1 inh	HTT aggregate	HTT cytoprotect
CCCCC(=O)OCc1nc(N)nc(Nc2ccccc2C)n1	0	0	0	0	0	0[10 µM]
O=C(Nc1ccc(C(=O)O)cc1)Nc1ccc(F)cc1F	0	-	-	0	0	0
Cc1ccc(CCNC(=O)C2CCC(=O)N2C2CCCC2)cc1 (centres undefined)	0	0	?	0	0	0[10 µM]
CCOC(=O)c1ccc(N=CC2=C(O)CC(C)(C)CC2=O)cc1	?	?	0	0	0	0
CCN1CCCC1CN(Cc1cc2ccc(C)cc2[nH]c1=O)C(=S)Nc1ccc(OC)cc1OC (centres undefined)	20µM	0	0	0	0	0[10 µM]
O=C(C1CCCN(S(=O)(=O)c2cccc3nonc23)C1)N1CCN(c2ccccc2Cl)CC1 (centres undefined)	?	14µM	0	0	0	-
CCN(C(=O)c1ccco1)c1nc(CC(=O)Nc2ccc(Cl)cc2)cs1	?	0	0	0	?	0[10 µM]
CC(C)[C@@H](OCc1ccccc1)[C@H](C)/C=N\O[C@@H](C)c1cn([C@H](CO)Cc2ccccc2)nn1	0[13.5 µM]	-	-	0[13.1 µM]	-	0[10 µM]
CCN(CC)C1=N/C(=C\c2ccco2)C(=O)N1c1ccccc1	?	0	0	?	0	0[10 µM]
Cc1nc(CC(=O)c2ccc(O)c(C)c2O)cs1	-	-	-	0	0[9.22 µM]	0[10 µM]
O=C(c1ccncc1)N1CCC2(CCCN(c3ccncc3)C2)CC1	0	0	-	-	-	0
CCOc1cccc(/C(O)=C2/C(=O)C(=O)N(CCN3CCOCC3)C2c2cccnc2)c1 (centres undefined)	?	0	?	0	0[9.22 µM]	0
O=C(NCCc1ccccc1)c1ccc(Cl)nc1	0	0	-100.0	0	0	0[10 µM]
COC(=O)CN1C(=S)N(c2ccc(OC)cc2)C(=O)/C1=C/c1ccc(OC)cc1	0	-	-	0	0[9.22 µM]	0[10 µM]
O=C(Nc1cccnc1)c1cc(-c2cc(Cl)ccc2O)n[nH]1	-	-	-	0	0[9.22 µM]	0[10 µM]
Cc1ccc(N=C2SC(C(=O)NCCc3ccccc3)CC(=O)N2C)cc1C (centres undefined)	10µM	-	-	0	0	0[10 µM]
O=C(Nc1ccccn1)c1ccc2nc(-c3ccccc3)c(-c3ccccc3)nc2c1	11.2µM	-	-	0	0	0
CC(=O)Nc1ccc(S(=O)(=O)Oc2ccc(C(=S)N3CCCCC3)cc2)cc1	14µM	16µM	?	0	?	-
COc1ccc2oc(=N)c(C(=O)Nc3ccccc3)cc2c1	0	0	-83	0	0	0
COc1ccc(-n2c(=O)c(-c3cccs3)nc3cnc(Oc4ccccc4)nc32)cc1	0	0	-	-	-	0
O=C(CN1CCN(c2ncccn2)CC1)N1CCCc2c1c(=O)oc1ccc(O)cc21	0.794µM	0	0	0	?	0[10 µM]
CSc1nc(N)nc(SCCS(=O)(=O)c2ccc(Cl)cc2)c1C#N	2.51µM	0	0	0	10µM	0[0.074 µM]
O=c1c2sccc2nc(SCc2ccc([N+](=O)[O-])cc2)n1Cc1ccccn1	0	0	-84.3	0	0	0[10 µM]
CCNC(=O)NC(=O)C(C)Sc1nc2cc(C(=O)OC)ccc2c(=O)n1-c1ccccc1 (centres undefined)	22µM	0	0	0	0	0
C=CCN1C(=O)C(O)(CC(=O)c2ccco2)c2cc(Br)ccc21 (centres undefined)	7.9µM	-	-	0	0	0
O=C(OCCN1C(=O)c2cccc3c(N4CCOCC4)ccc(c23)C1=O)c1ccccc1Cl	0	0	?	?	0	-
O=C(NCCCN1CCCC1=O)c1ccc2c(=O)n(-c3ccc(F)cc3)c(=S)[nH]c2c1	14µM	-	-	0	0	0
COc1ccc(-n2c(-c3ccccc3)cc3c2CCCC3=O)cc1	15.8µM	?	0	0	?	0
CCC(=O)Nc1cc(C)c(NC(=O)c2ccco2)cn1	?	0	0	0	0	0
